According to PubChem BioAssay (NCI):
About 83,000 compounds went through this panel and 20% of them were active in at least one assay; those are over-represented in the sample as a whole.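 Compound tested at a single concentration for 48 hours in 96-well plates; a percent growth value below 10 was scored as active.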 Values without a mark were called inactive. The source made the active and inactive calls.

Experiments:
Experiment in all cases: NCI-60 one-dose screen, 48 h (100 = growth as untreated, 0 = no growth, -100 = all killed)
Conditions in all cases: 10 µM unless noted
DU-145 prostate = tested on: DU-145 prostate
K-562 leukemia = tested on: K-562 leukemia
MALME-3M melanoma = tested on: MALME-3M melanoma
MDA-MB-231 breast = tested on: MDA-MB-231 breast
RXF 393 renal = tested on: RXF 393 renal
SF-268 CNS = tested on: SF-268 CNS
SF-295 CNS = tested on: SF-295 CNS
SF-539 CNS = tested on: SF-539 CNS
UACC-257 melanoma = tested on: UACC-257 melanoma
M14 melanoma = tested on: M14 melanoma
HCT-15 colon = tested on: HCT-15 colon
HT29 colon = tested on: HT29 colon
SNB-75 CNS = tested on: SNB-75 CNS
SNB-19 CNS = tested on: SNB-19 CNS
U251 CNS = tested on: U251 CNS
PC-3 prostate = tested on: PC-3 prostate
SK-MEL-5 melanoma = tested on: SK-MEL-5 melanoma
UACC-62 melanoma = tested on: UACC-62 melanoma
LOX IMVI melanoma = tested on: LOX IMVI melanoma
SK-MEL-28 melanoma = tested on: SK-MEL-28 melanoma

Structure (SMILES)	growth (DU-145 prostate)	growth (K-562 leukemia)	growth (MALME-3M melanoma)	growth (MDA-MB-231 breast)	growth (RXF 393 renal)	growth (SF-268 CNS)	growth (SF-295 CNS)	growth (SF-539 CNS)	growth (UACC-257 melanoma)	growth (M14 melanoma)	growth (HCT-15 colon)	growth (HT29 colon)	growth (SNB-75 CNS)	growth (SNB-19 CNS)	growth (U251 CNS)	growth (PC-3 prostate)	growth (SK-MEL-5 melanoma)	growth (UACC-62 melanoma)	growth (LOX IMVI melanoma)	growth (SK-MEL-28 melanoma)
O=C1NC(=O)/C(=C/c2ccc(Cl)cc2Cl)N1	117%	104%	100%	110%	120%	103%	114%	103%	108%	121%	103%	121%	83.7%	107%	102%	96.5%	108%	102%	97.3%	109%
C[C@]12CCC(=O)C=C1CCC1C2[C@@H](O)C[C@@]2(C)C1CC[C@]2(O)C(=O)COC(=O)CCC(=O)O (stereo not given in full)	118%	117%	81.7%	94.7%	121%	107%	117%	97%	114%	104%	112%	107%	123%	104%	105%	93.2%	98.6%	106%	98.5%	108%
COc1cc(/C=C/C(=O)C(C(=O)/C=C/c2ccc(OC(=O)CCNc3nnc(C)s3)c(OC)c2)C(=O)CCNc2nnc(C)s2)ccc1OC(=O)CCNc1nnc(C)s1	-14.5% (active)	-11.8% (active)	-29.7% (active)	-4.77% (active)	-70.2% (active)	19.8%	2.23% (active)	-15.8% (active)	46.5%	-2.91% (active)	-43.2% (active)	-69% (active)	-13.6% (active)	32.7%	11.1%	-16.4% (active)	-22.6% (active)	-67.6% (active)	-68.7% (active)	-15.6% (active)
CC(C)N(Cc1ccccc1)c1c(Cl)ssc1=O	94.9%	108%	104%	89.3%	74.8%	118%	108%	96%	94.3%	91%	108%	100%	113%	101%	102%	95.9%	104%	93.1%	96.3%	101%
COc1cc(/C=C/C(=O)C(C(=O)/C=C/c2ccc(OC(=O)CCNC34CC5CC(CC(C5)C3)C4)c(OC)c2)C(=O)CCNC23CC4CC(CC(C4)C2)C3)ccc1OC(=O)CCNC12CC3CC(CC(C3)C1)C2 (stereo not given)	-48.8% (active)	0.83% (active)	18.6%	13.3%	-68.8% (active)	28.2%	37.5%	-23.7% (active)	48.1%	-1.22% (active)	-18.2% (active)	-71.6% (active)	-32.3% (active)	39.2%	7.57% (active)	13.6%	-36.8% (active)	20.2%	-72.7% (active)	-8.59% (active)
CCCCc1n(Cc2ccc3ccccc3c2)cc[n+]1Cc1ccc2ccccc2c1	13.6%	-17.9% (active)	-52.8% (active)	-92.9% (active)	-42.7% (active)	-12.6% (active)	-14.1% (active)	-4.06% (active)	-33.8% (active)	-75.2% (active)	49.5%	-34.4% (active)	-18% (active)	-22.9% (active)	-46.5% (active)	-29.7% (active)	-97.8% (active)	-85.9% (active)	-88.2% (active)	-55% (active)
CCN(CC)CCNCC(=O)Oc1ccc(/C=C/C(=O)CC(=O)/C=C/c2ccc(OC(=O)CNCCN(CC)CC)c(OC)c2)cc1OC	-56.6% (active)	-37.7% (active)	-0.278% (active)	14%	-73% (active)	13.5%	27.3%	-35.9% (active)	53.7%	-18.6% (active)	14.4%	-80.7% (active)	-8.49% (active)	22%	13.4%	14.4%	-13.7% (active)	15.4%	-66.5% (active)	14.5%
NS(=O)(=O)c1cc2c(cc1Cl)NC=NS2(=O)=O	111%	120%	103%	113%	121%	109%	104%	103%	104%	96.4%	102%	94.7%	96.3%	107%	99.7%	100%	107%	103%	99.6%	108%
C[C@H]1O[C@@H](O[C@H]2[C@@H](O)C[C@H](O[C@H]3[C@@H](O)C[C@H](O[C@H]4CC[C@]5(C)C6CC[C@]7(C)[C@@H](C8=CC(=O)OC8)CC[C@]7(O)C6CC[C@@H]5C4)O[C@@H]3C)O[C@@H]2C)C[C@H](O)[C@@H]1O (stereo not given in full)	-100% (active)	-45% (active)	-63.9% (active)	-48.6% (active)	-27.1% (active)	-100% (active)	-98.2% (active)	-94.6% (active)	-100% (active)	-81.1% (active)	-85.6% (active)	-89.8% (active)	-80.8% (active)	-100% (active)	-100% (active)	-24.1% (active)	-100% (active)	-82.4% (active)	-100% (active)	-51.5% (active)
O=c1[nH]c(N2CCC(Cc3ccccc3)CC2)nc2sc3c(c12)CCCC3	107%	110%	102%	106%	104%	95.2%	94.6%	105%	85.4%	100%	101%	83.8%	89.4%	106%	91.7%	72.7%	102%	98.1%	97.4%	115%
O=C(CNC(=O)c1cccc2ccccc12)Nc1ccccc1Oc1cccc(O)c1	17.1% [5 µM]	9.03% [5 µM] (active)	63.6% [5 µM]	48.9% [5 µM]	-19% [5 µM] (active)	49.9% [5 µM]	3.33% [5 µM] (active)	-18.4% [5 µM] (active)	45% [5 µM]	-8.22% [5 µM] (active)	22.6% [5 µM]	14.8% [5 µM]	4.28% [5 µM] (active)	38% [5 µM]	14.3% [5 µM]	28.1% [5 µM]	26.4% [5 µM]	44.9% [5 µM]	33.4% [5 µM]	57.3% [5 µM]
COc1ccc2cc(C3=CC(=O)CCC3)ccc2c1	103%	105%	114%	99.6%	99.4%	103%	110%	95.7%	96.6%	104%	99.2%	86.7%	95.1%	92.1%	102%	91.3%	94.3%	77.1%	91.1%	115%
NC(=O)c1cc(Br)cc(Br)c1NS(=O)(=O)c1ccccc1	110%	122%	94.1%	88.1%	104%	108%	98.2%	98.6%	131%	101%	100%	110%	68.2%	105%	108%	89.2%	98.2%	94.9%	99.4%	110%
CN(C)c1ccc(-c2nc3ncc(Br)cc3o2)cc1	99.8%	81.5%	118%	90.2%	83.8%	114%	109%	91.4%	104%	97.6%	115%	110%	103%	91%	100%	83.3%	99.8%	87.3%	98.4%	120%
COc1cccc(-c2nc(-c3ccc(N)cc3)co2)c1	102%	84.5%	114%	88.1%	93.2%	128%	92.8%	110%	93.1%	91.1%	89.8%	87.2%	116%	113%	92.2%	98.2%	85.9%	90.3%	97%	111%
